Results: PubChem BioAssay AID1159580 (chemical genetic matrix, 2015)
“And” between values parts separate entries of the source, which are not always exact repeats. Identical values can stand only once. Screen size: about 5,500 compounds; about 2,000 (36%) were called active. Inconclusive results (about 18%) are left out. Rule as the data show it: active = normalized growth mostly below about 0.91 (no sharp cut-off); inconclusive = no clear call, values can overlap the other calls; inactive = mostly above about 0.92. This is one part of the list.

Test: chemical genetic growth profiling, strain panel (AID 1159580);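 also: tested at 20 µM; growth read once vehicle control cultures reached saturation at 30 °C; 1 = growth at the plate median or of vehicle wells; lower values mean less growth of the strain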
Conditions: S. cerevisiae deletion strains, growth OD
[1] = locus YAL040C, strain CLN3, hits give low values
[2] = locus YCL061C, strain MRC1 (second series), hits give low values
[3] = locus YDR150W, strain NUM1, hits give low values
[4] = locus YDR363W, strain ESC2, hits give low values
[5] = locus YER002W, strain NOP16, hits give low values
[6] = locus YGR078C, strain PAC10, hits give low values
[7] = locus YMR307W, strain GAS1, hits give low values
[8] = locus YNL153C, strain GIM3, hits give low values
[9] = locus YNL175C, strain NOP13, hits give low values
[10] = locus YNL197C, strain WHI3, hits give low values
[11] = locus YNL224C, strain SQS1, hits give low values
[12] = locus YOR083W, strain WHI5 (second series), hits give low values
[13] = locus YJR075W, strain HOC1, hits give low values

Measured: normalized growth

N[C@@H](CCC(=O)N[C@H](CSN=O)C(=O)NCC(=O)O)C(=O)O
inactive: [1] 1 | [2] 1.01 | [3] 1 | [4] 1.05 | [5] 1 | [6] 1.02 | [7] 0.996 | [8] 1.01 | [9] 1.01 | [10] 1 | [11] 1 | [12] 1.01 | locus YPL055C, strain LGE1, hits give low values 1.02 | locus YPL241C, strain CIN2, hits give low values 0.995

CCn1ccnc1CC1COc2ccccc2O1 (configuration not stated)
inactive: [1] 1.02 | [2] 1 | [3] 1 | [4] 0.993 | [5] 1.01 | locus YGR229C, strain SMI1, hits give low values 0.993 | [13] 1 | [7] 0.996 | locus YNL128W, strain TEP1, hits give low values 1.01 | [9] 0.997 | [10] 0.996 | [11] 1.01 | [12] 1.07

COc1c2c(cc3c1OCO3)CCN(C)C2
inactive: locus YAL021C, strain ccr4, hits give low values 0.987 | locus YAL026C, strain drs2, hits give low values 1.01 | locus YAL030W, strain snc1, hits give low values 1.01 | locus YBL061C, strain skt5, hits give low values 1.02 | locus YBR009C, strain hhf1, hits give low values 1.02 | locus YBR021W, strain FUR4, hits give low values 0.988 | locus YBR023C, strain chs3, hits give low values 1.01 | locus YBR171W, strain sec66, hits give low values 1.03 | locus YBR229C, strain ROT2, hits give low values 1.01 | locus YBR231C, strain swc5, hits give low values 1.01 | locus YBR279W, strain paf1, hits give low values 1 | locus YCL011C, strain gbp2, hits give low values 1.01 | locus YCL016C, strain dcc1, hits give low values 1.01 | locus YCL029C, strain bik1, hits give low values 1 | locus YCL061C, strain MRC1, hits give low values 1.02 | locus YCL069W, strain vba3, hits give low values 1 | locus YCR088W, strain abp1, hits give low values 1.01 | locus YDL005C, strain med2, hits give low values 1.02 | locus YDL035C, strain GPR1, hits give low values 1.02 | locus YDL040C, strain nat1, hits give low values 0.996 | locus YDL074C, strain BRE1, hits give low values 1.01 | locus YDL101C, strain DUN1, hits give low values 1.02 | locus YDL185W, strain tfp1, hits give low values 0.995 | locus YDL192W, strain arf1, hits give low values 1.01 | locus YDR001C, strain nth1, hits give low values 1.01 | locus YDR069C, strain doa4, hits give low values 1.02 | locus YDR101C, strain arx1, hits give low values 1 | locus YDR137W, strain rgp1, hits give low values 1.01 | locus YDR159W, strain sac3, hits give low values 1.01 | locus YDR162C, strain NBP2, hits give low values 1.01 | locus YDR195W, strain ref2 0.999 | locus YDR297W, strain sur2, hits give low values 0.999 | locus YDR318W, strain mcm21, hits give low values 1 | locus YDR334W, strain swr1, hits give low values 1.02 | locus YDR335W, strain msn5, hits give low values 0.998 | locus YDR388W, hits give low values 1 | locus YDR392W, strain spt3, hits give low values 0.991 | locus YDR502C, strain sam2, hits give low values 1 | locus YEL003W, strain gim4, hits give low values 1.01 | locus YEL037C, strain rad23, hits give low values 1 | locus YEL061C, strain CIN8 (second series), hits give low values 1 | locus YEL061C, strain CIN8, hits give low values 1.01 | locus YER015W, strain faa2, hits give low values 1.01 | locus YER016W, strain bim1, hits give low values 1.02 | locus YER110C, hits give low values 0.996 | locus YER111C, strain swi4, hits give low values 1.01 | locus YER155C, strain BEM2 (second series), hits give low values 1.02 | locus YER155C, strain BEM2, hits give low values 1.01 | locus YER167W, strain BCK2, hits give low values 1 | locus YFR010W, strain ubp6, hits give low values 1.02 | locus YGL078C, strain dbp3, hits give low values 1 | locus YGL086W, strain mad1, hits give low values 1.02 | locus YGL167C, strain pmr1, hits give low values 1.02 | locus YGL173C, strain kem1, hits give low values 1.02 | locus YGL227W, strain vid30, hits give low values 1.01 | locus YGL240W, strain doc1, hits give low values 1.02 | locus YGL248W, strain PDE1, hits give low values 1.01 | locus YGL253W, strain hxk2, hits give low values 1.01 | [6] 1.01 | locus YGR135W, strain pre9, hits give low values 0.992 | locus YGR252W, strain gcn5, hits give low values 0.986 | locus YHR013C, strain ard1, hits give low values 1.01 | locus YHR027C, strain rpn1, hits give low values 1.02 | locus YHR030C, strain SLT2, hits give low values 1 and 1.06 | locus YHR079C, strain IRE1 (second series), hits give low values 1.02 | locus YHR079C, strain IRE1, hits give low values 1.05 | locus YHR094C, strain hxt1, hits give low values 0.994 | locus YHR129C, strain ARP1, hits give low values 1 | locus YHR142W, strain chs7, hits give low values 0.991 | locus YHR200W, strain rpn10, hits give low values 0.975 | locus YIL066C, strain RNR3, hits give low values 1.01 | locus YIL073C, strain SPO22, hits give low values 1.01 | locus YIL125W, strain kgd1, hits give low values 1 | locus YIR030C, strain dcg1, hits give low values 0.997 | locus YJL092W, strain hpr5, hits give low values 1.01 | locus YJL095W, strain BCK1 (second series), hits give low values 1.01 | locus YJL095W, strain BCK1, hits give low values 0.996 and 1.04 | locus YJL115W, strain asf1, hits give low values 1.01 | locus YJL129C, strain trk1, hits give low values 1.03 | locus YJL134W, strain LCB3, hits give low values 0.998 | locus YJL154C, strain vps35, hits give low values 0.998 | locus YJL164C, strain tpk1, hits give low values 0.992 | locus YJL166W, strain qcr8, hits give low values 0.999 | locus YJL168C, strain set2, hits give low values 1 | locus YJL187C, strain SWE1 (second series), hits give low values 1.01 | locus YJL187C, strain SWE1, hits give low values 1.01 | locus YJR043C, strain POL32, hits give low values 1.02 | locus YJR066W, strain TOR1, hits give low values 0.976 | [13] 1.01 | locus YKL009W, strain mrt4, hits give low values 1.02 | locus YKL068W, hits give low values 0.992 | locus YKL085W, strain MDH1 (second series), hits give low values 0.999 | locus YKL085W, strain MDH1, hits give low values 0.999 | locus YKL160W, strain elf1, hits give low values 0.992 | locus YKL190W, strain CNB1, hits give low values 1.01 | locus YKR001C, strain vps1, hits give low values 0.964 | locus YKR026C, strain gcn3, hits give low values 1.01 | locus YKR091W, strain srl3, hits give low values 0.998 | locus YLL001W, strain dnm1, hits give low values 0.991 | locus YLL026W, hits give low values 1.01 | locus YLL041C, strain sdh2, hits give low values 1.01 | locus YLR027C, strain aat2, hits give low values 1.02 | locus YLR039C, strain RIC1, hits give low values 1.02 | locus YLR058C, strain SHM2, hits give low values 1.01 | locus YLR102C, strain apc9, hits give low values 0.997 | locus YLR113W, strain HOG1, hits give low values 1.04 | locus YLR221C, strain rsa3, hits give low values 1.03 | locus YLR258W, strain gsy2, hits give low values 0.999 | locus YLR262C, strain YPT6 (second series), hits give low values 0.987 | locus YLR262C, strain YPT6, hits give low values 1.01 | locus YLR268W, strain sec22, hits give low values 1.01 | locus YLR320W, strain mms22, hits give low values 1.02 | locus YLR330W, strain CHS5, hits give low values 1.01 | locus YLR342W, strain FKS1 (second series), hits give low values 1.01 | locus YLR342W, strain FKS1, hits give low values 1 | locus YLR357W, strain rsc2, hits give low values 1.01 | locus YLR370C, strain arc18, hits give low values 1.01 | locus YLR371W, strain rom2, hits give low values 1 | locus YLR384C, strain iki3, hits give low values 1.02 | locus YLR418C, strain cdc73, hits give low values 0.957 | locus YML016C, strain PPZ1, hits give low values 0.986 | locus YML032C, strain rad52, hits give low values 0.982 | locus YML120C, strain ndi1, hits give low values 1 | locus YML124C, strain tub3, hits give low values 0.99 | locus YMR058W, strain fet3, hits give low values 1.02 | locus YMR078C, strain ctf18, hits give low values 0.996 | locus YMR125W, strain sto1, hits give low values 1 | locus YMR129W, hits give low values 1.01 | locus YMR205C, strain PFK2, hits give low values 0.996 | locus YMR223W, strain ubp8, hits give low values 0.992 | locus YMR231W, strain pep5, hits give low values 0.987 | locus YMR263W, strain SAP30, hits give low values 1.02 | [7] 1.02 | locus YNL067W, strain RPL9B, hits give low values 1.01 | locus YNL071W, strain lat1, hits give low values 1 | [8] 1 | locus YNL183C, strain NPR1, hits give low values 0.985 | locus YNL209W, strain ssb2, hits give low values 1 | locus YNL233W, strain BNI4, hits give low values 1.01 | locus YNL248C, strain rpa49, hits give low values 1.02 | locus YNL250W, strain rad50, hits give low values 0.993 | locus YNL271C, strain bni1, hits give low values 1.01 | locus YNL298W, strain CLA4, hits give low values 0.984 | locus YNL307C, strain MCK1, hits give low values 1 | locus YNL322C, strain KRE1 (second series), hits give low values 1.02 | locus YNL322C, strain KRE1, hits give low values 1.01 | locus YNR049C, strain mso1, hits give low values 1.01 | locus YNR052C, strain pop2, hits give low values 1.01 | locus YOL012C, strain htz1 0.662 | locus YOL147C, strain pex11, hits give low values 0.979 | locus YOR001W, strain rrp6, hits give low values 1.04 | locus YOR061W, strain CKA2, hits give low values 1.01 | locus YOR069W, strain VPS5, hits give low values 1.01 | locus YOR070C, strain gyp1, hits give low values 1.02 | locus YOR080W, strain dia2, hits give low values 1.01 | locus YOR083W, strain WHI5, hits give low values 0.991 | locus YOR106W, strain vam3, hits give low values 1.02 | locus YOR136W, strain idh2, hits give low values 1.02 | locus YOR144C, strain elg1, hits give low values 0.985 | locus YOR184W, strain ser1, hits give low values 1.04 | locus YOR231W, strain MKK1, hits give low values 1.04 | locus YOR265W, strain rbl2, hits give low values 1.01 | locus YOR270C, strain vph1, hits give low values 1.01 | locus YOR290C, strain snf2, hits give low values 0.981 | locus YOR316C, strain cot1, hits give low values 0.991 | locus YPL051W, strain arl3, hits give low values 1.01 | locus YPL078C, strain atp4, hits give low values 0.981 | locus YPL106C, strain sse1, hits give low values 0.996 | locus YPL240C, strain hsp82, hits give low values 1.01 | locus YPL256C, strain CLN2, hits give low values 1.06 | locus YPR119W, strain clb2, hits give low values 1 | locus YPR141C, strain kar3, hits give low values 0.991 | locus YPR163C, strain tif3, hits give low values 0.995 | locus YPR167C, strain met16, hits give low values 0.996 | strain wtn01, hits give low values 0.997
